Test results: PubChem BioAssay AID793 (The Scripps Research Institute Molecular Screening Center, 2007)
The campaign covered roughly 140,000 compounds. About 1,400 (1%) were called active. Cut-off read from the data, not from the text of the source: active = inhibition above about 17%; inactive = the rest. The sample as a whole holds a higher share of actives than the screen did.

Target: Neuropeptide Y receptor type 2 (Homo sapiens) (UniProt P49146)
Experiment: NPY-Y2 receptor antagonists, primary screen, cell-based (AID 793);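 note: 0% = vehicle with agonist challenge and 100% = reference antagonist with challenge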
Conditions: NPY-Y2 expressing cells, antagonist mode; at 2.7 µM; active compounds read high

Sequence of Neuropeptide Y receptor type 2 (Homo sapiens) (P49146 whole entry, looked up): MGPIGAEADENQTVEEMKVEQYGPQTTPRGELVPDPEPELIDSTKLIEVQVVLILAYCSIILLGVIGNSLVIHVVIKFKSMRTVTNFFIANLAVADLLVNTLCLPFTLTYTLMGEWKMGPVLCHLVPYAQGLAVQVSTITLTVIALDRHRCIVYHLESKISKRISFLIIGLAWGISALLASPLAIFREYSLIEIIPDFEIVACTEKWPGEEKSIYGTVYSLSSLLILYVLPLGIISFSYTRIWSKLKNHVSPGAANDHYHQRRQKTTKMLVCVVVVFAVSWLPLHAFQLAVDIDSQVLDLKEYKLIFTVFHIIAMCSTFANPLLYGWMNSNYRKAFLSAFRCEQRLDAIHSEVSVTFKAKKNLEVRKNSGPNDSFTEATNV

inhibition, inactive:
Cc1cc(NC(=O)COC(=O)COc2ccc(Cl)cc2C)c([N+](=O)[O-])cc1C 5.09%, CC(NC(=O)c1cccc2ccccc12)c1ccc2c(c1)CCCC2 (configuration not stated) 5.32%, CC(C)[C@@H]1NC(=O)c2cc([N+](=O)[O-])cc(I)c2NCCC[C@@H](C(=O)NC(CC(=O)O)C(N)=O)NC(=O)[C@H](CO)NC1=O (some centres not stated) 2.25%, Cc1ccc(O)c(CNc2nc3ccccc3n2C)c1 -2.2%, C/C(Cc1ccccc1)=N\NC(=O)CNC(=O)c1cccc(Br)c1 2.91%, OCC(CO)(CO)NCc1ccc(-c2ccccc2)cc1 4.54%, CN(C)S(=O)(=O)c1cc(NC(=O)CN2C(=O)NC3(CCCc4ccccc43)C2=O)ccc1Cl (configuration not stated) -4.1%, Cc1cccc(N2Cc3ccccc3C2=NC(=O)c2ccc(Cl)nc2)c1 1.24%, CC(C)N1C(=O)N(c2ccccc2)C(C)(O)CC1(C)C (configuration not stated) -1.03%, COc1cccc(NC(=O)Cc2ccc(C)cc2)c1 3.66%, Cc1ccc2c(c1)C(c1ccccc1)N(C(=O)c1ccc(S(=O)(=O)N3CCOCC3)cc1)CC(=O)N2 (configuration not stated) 0.56%, Cc1ccccc1C(=O)NNC(=O)CN1C(=O)c2ccccc2C1=O 4.26%, O=C1CCCC(O)=C1C=NCCc1ccccc1 1.66%, COc1cccc(NC(=O)CC(c2ccc(OC(C)C)cc2)c2ccccc2OC)c1 (configuration not stated) 4.56%, O=C(Nc1ccccc1)N1CCN(Cc2ccccc2)CC1 0.29%, Cc1cnc(NC(=O)CSc2nnc(-c3ccc(Cl)cc3Cl)n2N)s1 0.61%, CCCCOc1ccc(C(=O)NCc2ccncc2)cc1 -1.04%, COc1ccc(/C=N/NC(=O)c2ccccc2)cc1OS(=O)(=O)c1ccccc1 0.26%, CCOn1c(SC(C)C)nc2ccccc2c1=O 7.2%, COCCNC(=O)C(c1ccc(C)o1)N(Cc1ccccc1)C(=O)Cn1nnc2ccccc21 (configuration not stated) 2.71%, O=C(NC1CCN(Cc2ccccc2)CC1)c1c(F)cccc1F 0.52%, Cc1nn(CC(=O)Nc2ccc(N(C)C)cc2)c(C)c1[N+](=O)[O-] -0.15%, CCCCOC(=O)Nc1sc2nc(C)cc(C)c2c1-n1cccc1 4.45%, CNC(=S)NNC(=O)c1sccc1OCc1ccccc1 -0.16%, Cc1nn2c3ccccc3nc2n(C)c1=O 10.8%, CN(C)CCNC(CC(=O)Nc1ccc(Cl)c(Cl)c1)C(=O)O (configuration not stated) 0.54%, CCCCC1S/C(=N/N=C/c2cccs2)NC1=O (configuration not stated) 2.47%, CCCc1[nH]nc2c1C(C1CC=CCC1)C(C#N)=C(N)O2 (configuration not stated) 2.32%, c1ccc(-c2oc3ncnc(N4CCOCC4)c3c2-c2ccccc2)cc1 4.38%, COc1cc(/C=C/C(=O)O)cc(S(=O)(=O)Nc2ccccc2SC)c1OC 1.33%, O=C(Nc1cn(-c2ccccc2)nc1-c1ccccc1)c1ccccc1 9.26%, COc1ccc(CCn2nnnc2C(c2ccccc2)N2CCN(C)CC2)cc1OC (configuration not stated) 5.97%, CCOC12CC(C)(C)CC(C)(CC3=C1C(=O)CC(C)(C)C3)C2 (configuration not stated) 3.39%, C/C(N)=C(/C#N)C(=O)COC(=O)c1cc(-c2ccc(C)cc2)nc2ccccc12 -0.91%, COc1ccc(/C(N)=N/OC(=O)Cc2ccccc2)cc1 4.03%, Cc1ccc(NC(=O)CCOc2ccccc2)cc1S(=O)(=O)Nc1ccccc1Cl 0.14%, Cc1nc2c(C(=O)NCc3cccs3)cnn2c(C)c1Cc1ccc(F)cc1 11.8%, Cc1cc(C(=O)OCC(=O)Nc2nnc(C(C)C)s2)c2ccccc2n1 4.1%, Cc1cc2c(c(=O)n1C)C(C(C)C)C(C#N)=C(N)O2 (configuration not stated) -0.27%, CN(C)c1ccc(/C=N/NC(=O)c2ccc(Cn3cc(Br)cn3)o2)cc1 -0.65%, COc1ccc(NC(C(=O)Nc2cccc(C(C)=O)c2)c2ccccc2)cc1 (configuration not stated) -1.54%, COc1ccc(/C=C/C(=O)c2cc(Br)ccc(=O)c2O)cc1 5.15%, O=C1CC(c2ccccc2)CC(O)=C1C=NCCN1CCOCC1 (configuration not stated) 0.58%, O=C(CN1C(=O)NC2(CCCCC2)C1=O)NCCC1=CCCCC1 0.27%, CCCCNC(=O)C1(c2ccc(OC)cc2)CCOCC1 3.6%, Cc1ccccc1OCC(=O)Nc1nc(C)c(C(=O)N(C)C)s1 5.58%, C/C(=N\NC(=O)CNC(=O)C(c1ccccc1)c1ccccc1)c1ccc(C)cc1 1.86%, CCC[C@@H]1C[C@@]1(CCC)[C@@H](NC(=O)c1ccccc1)c1ccc(C(=O)OC)cc1 6.17%, CCCn1c(N)c(C(=O)CSc2nnc(-c3cccnc3)n2-c2ccc(C)cc2C)c(=O)[nH]c1=O 2.5%, Cc1cccc(C)c1NC(=O)C(c1ccccc1)N1CC(=O)Nc2ccccc21 (configuration not stated) 1.93%, NC(=O)CC[C@@H]1NC(=O)[C@@H]2CCCN2C(=O)c2cc([N+](=O)[O-])cc(F)c2NCCC[C@@H](C(N)=O)NC1=O -1.38%, Cc1cccc2cc(CN(Cc3cccs3)C(c3nnnn3C3CCCC3)C(C)C)c(=O)[nH]c12 (configuration not stated) 11%, CCCC(=O)Nc1ccc(Cl)c(NC(=O)c2ccc(Br)o2)c1 -1.21%, Nc1nc(SCc2ccc([N+](=O)[O-])cc2)c2ncn(C3OC(CO)C(O)C3O)c2n1 (configuration not stated) 1.64%, O=C(Nc1cccc(S(=O)(=O)N2CCCCC2)c1)c1ccc2c(c1)OCO2 3.64%, CCOc1ccc(C(O)Cc2nc3ccccc3n2C)cc1 (configuration not stated) 0.15%, CC(=O)Nc1nonc1-c1nc2ccccc2n1Cc1ccccn1 0.29%, COc1ccc(C(C(=O)NC2CCCCC2)N(C(=O)Cc2c[nH]c3ccccc23)c2ccccc2)cc1OC (configuration not stated) 0.1%, CCNc1ccc(C(=O)OCC(=O)N2c3ccccc3NC(=O)C2(C)C)cc1[N+](=O)[O-] 0.27%, Cc1ccc(C(CC(=O)O)Nc2nc(N3CCCCC3)nc(N3CCCCC3)n2)cc1 (configuration not stated) 1.53%, Cc1ccc(NC(=O)CC2S/C(=N/N=C3\CCCc4ccccc43)NC2=O)cc1 (configuration not stated) -0.03%, Cc1ccc(C(=O)N/C(=C/c2cccnc2)C(=O)O)cc1 2.3%, COCc1nc2ccccc2n1Cc1ccccc1Br 4.55%, CC1CCCCN1CC(=O)NCc1ccc2c(c1)OCO2 (configuration not stated) 1.99%, CCOc1cc(CNCc2ccccn2)ccc1OCC(=O)NC(C)(C)C 2.66%, CC(=O)c1c(Nc2ccccc2)sc(C(=O)c2ccccc2)c1C 14.2%, Cc1ccc(CN2CCN(/N=C/c3cccnc3)CC2)c(C)c1 2.92%, CC1(C)C(C=C(Cl)Cl)C1C(=O)N(Cc1ccc(Cl)cc1)C1CCS(=O)(=O)C1 (configuration not stated) 5.56%, COc1ccc(-c2csc3ncnc(Oc4ccc5c(C)cc(=O)oc5c4)c23)cc1 6.66%, O=C1OC(/C=C/c2ccccc2)=NC/1=C/c1ccco1 0.56%, C/C(=N\NS(=O)(=O)c1ccc(Br)cc1)c1cccs1 3.39%, COC(=O)c1cc(C(=O)CSc2nc(C)cc(C)n2)ccc1O 4.06%, CCOC(=O)/C(C#N)=C/c1ccc(N2CCN(Cc3ccccc3)CC2)cc1 5.28%, Cc1ccc(C(=O)CS(C)(=O)=O)cc1 4.03%

inhibition, active:
CCN1CCN(c2c(Cl)cccc2NC(=O)c2ccc(Br)o2)CC1 31.1%, c1ccc(-c2cc3c(NCC4COc5ccccc5O4)ncnc3s2)cc1 (configuration not stated) 22.8%, COc1ccc(/C=C/C(=O)NC(=S)NN2CCCCC2c2cccnc2)cc1 (configuration not stated) 44%, CC12CN(Cc3ccccc3)CC(C)(CN(Cc3ccccc3)C1)C2=NO 28.4%, CCC/C=C(\CCC)C(NC(=O)Cc1ccccc1)c1ccc(C(=O)OC)cc1 (configuration not stated) 20.7%, CCCCC(O)(CCCC)C(=O)NN(C(=O)CCl)c1ccccc1 21.9%, COc1ccc2c(c1)C(C)=CC(C)(C)N2C(=O)CNCc1ccc2c(c1)OCO2 26.6%, CCOC(=O)C(C)Sc1nc2ccccc2c(=O)n1CC1CCCCC1 (configuration not stated) 18.5%, Cc1ccc(C2=NN(C)c3nc4ccccc4n3C2)cc1 18.8%, O=C(Nc1ccccc1N1CCN(c2ccccc2)CC1)c1cccc(F)c1 19.2%, O=C(CN1C(=O)NC(Cc2ccccc2)(Cc2ccccc2)C1=O)NCC1CCCCC1 80.5%, COc1cc(NC(=O)c2cc([N+](=O)[O-])ccc2Br)ccc1NC(=O)c1ccco1 31.7%, COC(=O)c1ccc(CSc2nc3cc(Cl)ccc3o2)cc1 21.5%, CCOc1ccc(S(=O)(=O)NCCSc2ccccc2)cc1 20.6%, C=CCSc1nc2c(c(=O)[nH]1)C(C(C)C)C(C#N)=C(N)O2 (configuration not stated) 121%, N#Cc1ccc(C(c2nnnn2CCc2ccccc2)N2CCCCCC2)cc1 (configuration not stated) 17.9%, COc1ccc(NC(=O)/C(Cl)=C(/Cl)S(=O)Cc2ccc(C)cc2)cn1 (configuration not stated) 52%, COc1ccc(/C(N)=N/OC(=O)CCCc2ccccc2)cc1 22.3%, O=c1c2ccccc2nc2n1C1(CCCCC1)Cc1ccccc1-2 21.2%, Cc1ccc(NC(=O)CN2CCC3(O)CCCCC3C2c2ccc3c(c2)OCO3)c(C)c1 (configuration not stated) 21.3%, COc1ccc(-c2noc(COc3ccc(Cl)c(C)c3)n2)cc1 18.2%, N=c1c2c(-c3ccccc3)c(-c3ccccc3)n(Cc3ccccc3)c2ncn1CCCO 72.4%, Nc1nonc1-c1nc2ccccc2n1Cc1ccc(F)cc1 18.1%
